{
  "source": "PubChem BioAssay AID504329",
  "about": "(Southern Research Specialized Biocontainment Screening …, 2011)",
  "note": "Among all 340,000 compounds or so, about 1,000 (0.29%) were called active. A selection follows. Measured potencies and affinities stand elsewhere. Unmarked numbers belong to inactive results. No stated cut-off is given here; in the data, inconclusive means inhibition above about 27% without an active follow-up result; inactive means below that.",
  "data": [
    {"experiment": "H1N1 influenza NS1A inhibitors, functional cell based assay (AID 504329)", "settings": "percent inhibition, at 12.5 µM, stronger effect = higher value", "units": {"inhibition": "%"}, "values": [
      {"smiles": "CCn1c(C)nc2cc(C(=O)N/N=C/c3cccc(OC)c3O)ccc21", "inhibition": 5.9},
      {"smiles": "CCn1c(C)nc2cc(C(=O)N/N=C/c3cccc(O)c3O)ccc21", "inhibition": 0.31},
      {"smiles": "O=C(O)c1cc(-c2ccccc2)nc2ccccc12", "inhibition": 1.29},
      {"smiles": "O=C(O)c1cc(-c2cccc3ccccc23)nc2ccccc12", "inhibition": -1.69},
      {"smiles": "COc1ccc(C(=O)N2CCN(c3ncccn3)CC2)cc1[N+](=O)[O-]", "inhibition": -14.3},
      {"smiles": "O=C(NC(=S)Nc1ccc2oc(-c3ccncc3)nc2c1)c1ccccc1F", "inhibition": 1.17},
      {"smiles": "O=C(N/N=C/c1c[nH]c2ccccc12)c1ccc(Cl)cc1", "inhibition": 3.88},
      {"smiles": "Clc1ccc(OCc2nc(-c3ccccn3)n[nH]2)cc1", "inhibition": 6.94},
      {"smiles": "c1ccc(-c2nnc(-c3ccccn3)s2)nc1", "inhibition": -1.25},
      {"smiles": "Clc1ccc(-c2cnc3ccccc3n2)cc1", "inhibition": -9.76},
      {"smiles": "c1ccc(-c2nc(-c3ccccn3)nc(-c3ccccn3)n2)nc1", "inhibition": 7.93},
      {"smiles": "c1ccc(-c2ccncc2)nc1", "inhibition": -0.28},
      {"smiles": "c1ccc(-c2nn[nH]n2)nc1", "inhibition": -11.7},
      {"smiles": "c1ccc(-c2nc3ccccc3[nH]2)nc1", "inhibition": 13.8},
      {"smiles": "c1ccc(-c2cnc(-c3ccccc3)nn2)cc1", "inhibition": 10},
      {"smiles": "COc1ccc(C(C)=O)cc1CN(c1ccccc1OC)S(=O)(=O)c1cccs1", "inhibition": 13.1},
      {"smiles": "Cc1cc(C)nc(SCc2ccc(C(=O)N/N=C/c3ccco3)cc2)n1", "inhibition": -4.36},
      {"smiles": "CCCNS(=O)(=O)c1cccc(C(=O)NC2CCCc3ccccc32)c1", "note": "(stereo not drawn)", "inhibition": -1.43},
      {"smiles": "Cc1ccc(C)c(SCC(=O)NC2CCS(=O)(=O)C2)c1", "note": "(stereo not drawn)", "inhibition": -12.1},
      {"smiles": "CCCCCCCCNC(=O)c1cnccn1", "inhibition": -8.66},
      {"smiles": "Nc1nc(N)nc(-c2ccccc2O)n1", "inhibition": 1.67},
      {"smiles": "CSc1nncc(-c2ccccc2)n1", "inhibition": -2.08},
      {"smiles": "c1ccc(-c2ccccn2)nc1", "inhibition": -0.49},
      {"smiles": "c1ccc(-c2n[nH]c(-c3ccccn3)n2)cc1", "inhibition": -0.5},
      {"smiles": "c1ccc(-c2nc(-c3ccccn3)no2)cc1", "inhibition": -0.45},
      {"smiles": "c1cc(-c2n[nH]c(-c3ccncc3)n2)ccn1", "inhibition": -1.91},
      {"smiles": "Nc1nc(N)nc(-c2ccccc2-c2nc(N)nc(N)n2)n1", "inhibition": 21.3},
      {"smiles": "c1ccc(-c2nc3ccccc3nc2-c2ccccn2)nc1", "inhibition": 0.35},
      {"smiles": "CCN(CC)S(=O)(=O)c1ccc(N2CCOCC2)c(NC(=O)COc2ccccc2C)c1", "inhibition": -22.8},
      {"smiles": "CCc1nc2ccccc2n1Cc1cc(=O)n2cc(C)ccc2n1", "inhibition": -1.64},
      {"smiles": "CCOc1ccc(NC(=S)N2CCN(S(=O)(=O)c3ccccc3)CC2)cc1", "inhibition": 24.8},
      {"smiles": "CC(C)(C)c1nnc(N/N=C/c2ccc(Br)cc2)n(N)c1=O", "inhibition": -5.94},
      {"smiles": "CCc1nnc(N/N=C/c2cc(C)c(C)cc2C)n1N", "inhibition": -3.56},
      {"smiles": "Cc1nnc(N/N=C/c2ccccc2O)n1N", "inhibition": 9.93},
      {"smiles": "CCc1nnc(N/N=C/c2ccccc2F)n1N", "inhibition": -9},
      {"smiles": "CC(C)(C)c1nnc(N/N=C/c2ccccc2)n(N)c1=O", "inhibition": -3.79},
      {"smiles": "CC(C)(C)c1nnc(N/N=C/c2ccc(O)cc2)n(N)c1=O", "inhibition": 6.15},
      {"smiles": "Cc1ccc(CN2CCC(n3nccc3NC(=O)CCOc3ccccc3)CC2)cc1C", "inhibition": -4.94},
      {"smiles": "CCN1CCN(C(c2cc(OC)ccc2OC)c2nnnn2Cc2ccccc2)CC1", "note": "(stereo not drawn)", "inhibition": -5.45},
      {"smiles": "Cc1cn(CC(=O)NCc2ccc3c(c2)OCO3)c(=O)[nH]c1=O", "inhibition": 0.05},
      {"smiles": "Cc1ccc(C(=O)COC(=O)CNC(=O)c2cccs2)cc1C", "inhibition": 3.9},
      {"smiles": "Cc1ccc(CS(=O)Cc2ccc(C(=O)NCCc3ccccc3)o2)cc1", "note": "(stereo not drawn)", "inhibition": 3.5},
      {"smiles": "COc1ccc(N2CCN(C(=O)c3c(C)nn(-c4ccccc4)c3C)CC2)cc1", "inhibition": 1.11},
      {"smiles": "COc1ccc(C(=O)Nc2ccc(Cl)cc2C(=O)N2CCCC(C)C2)cc1OC", "note": "(stereo not drawn)", "inhibition": -10.1},
      {"smiles": "O=S1(=O)[C@H]2CC3O[C@]2(C[C@@H]3c2ccc(F)cc2)CN1Cc1ccc(Cl)cc1", "inhibition": -1.02},
      {"smiles": "COc1cc(C(=O)NC2CCN(Cc3nnnn3Cc3cccs3)CC2)cc(OC)c1OC", "inhibition": -19},
      {"smiles": "CCCNc1ncnc2onc(C)c12", "inhibition": -5.28},
      {"smiles": "c1ccc(-c2csc(Nc3cccnc3)n2)nc1", "inhibition": 14.1},
      {"smiles": "Oc1cc(NCc2ccc(Cl)cc2)cc2cccnc12", "inhibition": -7.85},
      {"smiles": "Clc1cnc(Nc2cccnc2)c(Cl)c1", "inhibition": -6.41},
      {"smiles": "O=C(Nc1ccncc1)c1cc2ccccc2cc1O", "inhibition": -5.8},
      {"smiles": "Oc1cc(Nc2ccccc2)cc2cccnc12", "inhibition": 3.79},
      {"smiles": "Oc1cc(NCc2ccc(F)cc2)cc2cccnc12", "inhibition": -7.28}
    ]}
  ]
}
